High-throughput results as filed in PubChem BioAssay.
Rows were chosen to be rich in hits. Some 1.4% of all compounds tested hit in one or more screens of this group.
S-ASM inh: Inhibitors of Secretory Acid Sphingomyelinase (S-ASM): qHTS. placental ASM, HMU-PC fluorogenic substrate, 60 min. Potency, µM (doses to about 57.5 µM), most hits filed as inhibitors. hit rate 0.006% among 340,000. AID 504937, 2011
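qHTS format. ASM enzyme prepared from human placenta hydrolyses the fluorogenic substrate HMU-PC0 (9 uM final) over 60 min at 37 °C after a 10 min compound preincubation.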
PTAP TSG101 blk: qHTS Assay for Iinhibitors of HIV-1 Budding by Blocking the Interaction of PTAP/TSG101. 340,000 tested, under 10 active. Fluorescence polarization, FITC-PTAP peptide / Tsg101 binding. Tumor susceptibility gene 101 protein (Homo sapiens), Q99816. Potency, µM (doses to about 115 µM), most hits filed as inhibitors; active means well fitted inhibition curve with a large enough effect in the main read-out, with a control signal flat, not every such curve was filed as active; inconclusive means small, poorly fitted or top-dose-only effect, or effect the other way, or a change in a side signal; inactive means no such curve, though single readings can be large or run the other way
Target sequence (Q99816 whole entry, looked up): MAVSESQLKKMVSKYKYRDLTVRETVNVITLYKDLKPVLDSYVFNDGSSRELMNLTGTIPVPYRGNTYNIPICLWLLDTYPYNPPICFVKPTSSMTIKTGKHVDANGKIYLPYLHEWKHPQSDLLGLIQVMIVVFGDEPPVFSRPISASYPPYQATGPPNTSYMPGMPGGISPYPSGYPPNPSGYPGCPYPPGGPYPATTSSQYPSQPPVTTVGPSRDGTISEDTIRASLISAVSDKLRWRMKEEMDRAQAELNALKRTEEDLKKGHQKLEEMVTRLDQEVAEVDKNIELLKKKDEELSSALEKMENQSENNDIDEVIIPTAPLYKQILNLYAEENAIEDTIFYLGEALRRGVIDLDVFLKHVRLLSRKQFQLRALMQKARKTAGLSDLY
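Tsg101 binding domain (10 uM final) was mixed with compound and a FITC-labeled PTAP peptide (50 nM final) in HEPES pH 7.5 buffer with NaCl, Tween 20, EDTA and TCEP; fluorescence polarization was read after 20 min at r.t.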
Vif-A3F inh: qHTS for Inhibitors of Vif-A3F Interactions: qHTS. hit rate 0.2% among 390,000. Potency, µM (top dose mostly 46.1 µM). HeLa A3F-eYFP + Vif (tagged APOBEC3F with the HIV-1 protein that degrades it), YFP fluorescence increase; further: nearly all actives have a fitted effect of over 65% in size
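HeLa cells stably expressing Vif plus C-terminally eYFP-tagged A3F were seeded, incubated overnight at 37 deg C, dosed with compound, incubated overnight again at 37 deg C. Yellow fluorescence (Ex 488/Em 500-530) reported blocked Vif-mediated A3F-eYFP degradation.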
Vif-APOBEC3G blk: qHTS for Inhibitors of Vif-A3G Interactions: qHTS. DNA dC->dU-editing enzyme APOBEC-3G (Homo sapiens), Q9HC16. hit rate 0.076% among 410,000. Potency, µM (top dose mostly 46.1 µM), usual class: inhibitors. HeLa A3G-eYFP + Vif (tagged APOBEC3G with the HIV-1 protein that degrades it), YFP fluorescence, overnight; further: nearly all actives have a fitted effect of over 60% in size
Target sequence (Q9HC16 whole entry, looked up): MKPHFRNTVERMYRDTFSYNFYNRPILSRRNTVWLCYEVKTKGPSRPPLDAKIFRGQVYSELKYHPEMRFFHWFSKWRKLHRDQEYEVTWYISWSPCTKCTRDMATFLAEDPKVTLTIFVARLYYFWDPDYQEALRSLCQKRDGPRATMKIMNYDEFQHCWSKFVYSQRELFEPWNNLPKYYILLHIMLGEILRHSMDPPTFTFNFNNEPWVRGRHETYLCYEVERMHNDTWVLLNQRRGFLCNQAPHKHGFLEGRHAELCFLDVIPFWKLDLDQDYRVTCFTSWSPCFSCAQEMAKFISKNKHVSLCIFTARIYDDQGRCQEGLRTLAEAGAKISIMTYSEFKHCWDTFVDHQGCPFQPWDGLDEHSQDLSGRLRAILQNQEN
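HeLa cells stably expressing Vif and C-terminally eYFP-tagged A3G, seeded overnight at 37 deg C, then exposed to compound by pintool overnight at 37 deg C. Rise in yellow fluorescence (Ex 488/Em 500-530, Acumen) marks blocked Vif-driven A3G degradation.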
12-LOX inh: Primary qHTS assay for inhibitors of human arachidonate 12S-lipoxygenase (ALOX12): Round 2 | Polyunsaturated fatty acid lipoxygenase ALOX12 (Homo sapiens), P18054 | purified 12hLO, xylenol orange hydroperoxide absorbance | Potency, µM (top dose mostly 108 µM), actives largely listed as inhibitors | hit rate 1.1% among 580,000 | AID 1671190, 2021
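Purified human 12hLO at 150 nM in 25 mM Hepes, 0.01% Triton X-100, pH 7.0, preincubated 15 min at room temperature with compound. Reaction started with 40 uM arachidonic acid, 30 min at room temperature. Hydroperoxide measured by Fe-xylenol orange, 573/405 nm absorbance ratio.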
Akt phos inh: HTS Assay for Inhibitors of Akt Phophorylation: Primary Screen | Neuro2A IGF-stimulated pAkt S473 HTRF, 20 min; active compounds read low | activity change, % for hits at 50 µM | hit rate 0.32% among 360,000 | AID 651550, 2012; in the data active means activity change below about -80%; inconclusive means mostly about -51% to -80%
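Neuro2A cells in DMEM with 0.5% FBS, overnight at 37 deg C, given compound at single 50 µM final, then IGF (6 nM final) for 20 min at 37 deg C. Lysed; phospho-Akt Ser473 by HTRF after 24 h, 665/615 ratio.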
A number is an active result; 0 = inactive; ? = inconclusive; - = not tested or not shown; ! = a repeat was not active. Unless noted, the call rests on the fitted dose curve; in most records, active means well fitted curve in the direction sought with a large enough effect; inconclusive means small, poorly fitted or top-dose-only effect, or another doubt; inactive means no such curve, though single readings can be large; an effect the other way counts as inactive or inconclusive.

SMILES | S-ASM inh | PTAP TSG101 blk | Vif-A3F inh | Vif-APOBEC3G blk | 12-LOX inh | Akt phos inh
O=C(O)c1cccc(NC(=O)c2ccc(Cl)s2)c1 | - | - | - | - | 0 | -
COc1ccc(CC(C(=O)Nc2ccc(OC)cc2)c2nn[nH]n2)cc1 (stereo not drawn) | 0 | 0 | 0 | 0 | 4.5µM | 0
CC(C)(C)c1ccc(C(=O)NC(Cc2c[nH]c3ccccc23)C(=O)O)cc1 (stereo not drawn) | - | - | - | - | 0 | -
CCOP(=O)(OCC)c1nc(-c2ccco2)oc1NCc1ccccc1 | - | - | - | - | 0 | -
CC(C)CNC(=O)c1cc2cn(C3CC3)cc2s1 | - | - | - | - | 0 | -
Cc1ccc(S(=O)(=O)Nc2ccc(SC(F)F)cc2)c(C)c1 | 0 | 0 | 0 | 0 | 16µM | 0
Clc1ccc2c(c1)C(C1=NCCN1)c1ccccc1CS2 (stereo not drawn) | 0 | 0 | 0 | ? | 0 | 0
Cn1nnnc1SCc1nc2scc(-c3ccccc3)c2c(=O)[nH]1 | 0 | 0 | 0 | 0 | 0 | 0
CC(=C1SC(=S)NC1=O)c1ccccc1 | 0 | 0 | 0 | 0 | ? | 0
Cc1ccc(-c2cc(C(=O)N3CCN(c4ccc(F)cc4)CC3)c3ccccc3n2)o1 | 0 | 0 | 0 | 0 | 14µM | 0
COc1ccc2c(c1)C(c1cccs1)=NNC(c1ccncc1)=N2 | 0 | 0 | 0 | 0 | 0 | 0
Cc1ccc(Nc2ncc(C(=O)NC3CCCC(C)C3C)c3ccccc23)cc1Cl (stereo not drawn) | - | - | - | - | 0 | -
COc1cc(OC)c(C2CC(=O)N3CN(C)CSC3=C2C#N)cc1OC (stereo not drawn) | 0 | 0 | 0 | 0 | 15.8µM | 0
Cc1ccc(S(=O)(=O)Nc2ccccc2NS(=O)(=O)c2ccc(C)cc2)cc1 | - | - | - | 0 | 7.94µM | 0
N#Cc1c(N)nc(SCC(=O)C23CC4CC(CC(C4)C2)C3)c(C#N)c1-c1ccc(Cl)cc1 | 0 | 0 | 0 | 0 | 0 | -82%
O=C1C=C(c2c(O)ccc3ccccc23)c2ccccc2C1=O | 0 | 0 | 0 | 0 | 45µM | 0
O=C(COC(=O)c1cc2c(s1)CCCCC2)NC(=O)NC1CCCC1 | - | - | - | - | 0 | -
Cc1ccc(NC(=O)Cc2nn(C)c(=O)c3ccccc23)cc1C | - | - | - | - | 0 | -
Cc1ccccc1-c1csc(C(O)(c2ccccc2)C(F)(F)F)n1 (stereo not drawn) | - | - | - | 0 | 45µM | 0
O=C(CN1CCN(C(=O)CCc2ncc(-c3ccc(F)cc3)o2)CC1)Nc1ccccc1Cl | - | - | - | - | 0 | -
Cc1ccc(-c2cc(C(=O)N3CCCC(C(F)(F)F)C3)c3ccccc3n2)o1 (stereo not drawn) | - | 0 | 0 | 0 | 7.9µM! | 0
O=C(CCCN1C(=O)/C(=C/c2ccc3c(c2)OCO3)SC1=S)Nc1ccc(C(=O)O)cc1 | 0 | 0 | 0 | 0 | 14.1µM | 0
CCOc1cc(C2CC(=O)N3CN(c4ccccc4)CSC3=C2C#N)cc(Br)c1O (stereo not drawn) | - | - | - | - | 1.78µM | -
CC(C)CNC(=O)COC(=O)c1cc(=O)c2cc(Cl)ccc2o1 | - | - | - | - | 0 | -
CCCCn1c(=O)[nH]c(=O)c2c1nc(CSc1nccn1-c1cccc(C)c1)n2C | - | - | - | - | 0 | -
SMILES | S-ASM inh | PTAP TSG101 blk | Vif-A3F inh | Vif-APOBEC3G blk | 12-LOX inh | Akt phos inh
COc1cccc(/C(O)=C2\C(=O)C(=O)N(c3ccccn3)C2c2cccc(Br)c2)c1 (stereo not drawn) | - | - | - | - | 35.5µM | -
O=C1NC2(CCN(Cc3ccsc3)CC2)COc2ccccc21 | - | - | - | - | 44.7µM | -
Fc1ccc(-c2[nH]ncc2CNCc2cccc(Cn3cccn3)c2)cc1 | - | - | - | - | 18µM | -
CCOC(=O)C(NC(=O)c1ccccc1)C(C)C (stereo not drawn) | - | - | - | - | 0 | -
CCCNc1c(NC(=O)CC(=O)OC)c(=O)oc2ccccc12 | - | - | - | - | 0 | -
CCCCN(C)CC(O)Cn1cc(/C=C/C(=O)c2ccc(OCC)cc2)c2ccccc21 (stereo not drawn) | - | - | 0 | 0 | 0 | -
Fc1ccccc1-c1ccc(-c2nn3c(-c4ccco4)nnc3s2)o1 | - | - | - | - | 8.91µM | -
COC(=O)C(C)N1C(=O)S/C(=C/c2ccccc2)C1=O (stereo not drawn) | - | - | - | - | 0 | -
Cc1cc(-c2csc(Nc3ccc(O)cc3)n2)ccc1F | - | - | - | - | 35.5µM | -
O=C1NC(=Nc2ccc(Cl)cc2)/C(=C/c2ccco2)S1 | 0 | 0 | 0 | 0 | 25.1µM | 0
CNS(=O)(=O)c1cc(-c2c(C)nn3c2NC(=O)CCC3=O)ccc1C | - | - | - | - | 0 | -
ClCc1nc2ccccc2n1Cc1ccccc1 | 0 | ? | 5.6µM | ? | ? | 0
COCCN(CCOC)Cc1cccc2ccccc12 | - | - | - | - | 0 | -
COc1ccc(C(=O)NC(=S)Nc2ccc(Cl)c(C(=O)O)c2)cc1 | 0 | 0 | 0 | 0 | 7.08µM | 0
CSc1ccccc1NC(=O)CN(C)Cc1c(O)ccc2ccccc12 | 0 | 0 | ? | 0 | 5.01µM | 0
Cc1sc2nc(SCc3ccc(F)cc3Cl)n(CCCN3CCOCC3)c(=O)c2c1C | - | - | - | - | 0 | -
O=S(=O)(Nc1nc2ccccc2nc1N1CCN(c2ccccn2)CC1)c1ccc(Cl)cc1 | 0 | 0 | 7.9µM | ? | 0 | 0
Cc1ccc(-c2nc3ccc(C(=O)O)cc3nc2-c2ccc(C)cc2)cc1 | 0 | 0 | 0 | 0 | ? | -123.3%
COc1ccc(CC(=O)Nc2nonc2-c2ccc(OC)c(OC)c2)cc1 | - | - | - | - | 0 | -
Cc1cc(OC(=O)c2ccccc2[N+](=O)[O-])c([N+](=O)[O-])c(=O)[nH]1 | 0 | 0 | 0 | 0 | ? | 0
COc1ccc(-c2cc(=S)ss2)cc1 | - | - | - | - | 17.8µM! | -
Fc1ccc(N/N=C/c2cccnc2)c(F)c1 | 0 | 0 | 0 | 0 | 0 | 0
O=C(c1ccccc1)[C@@H]1[C@@H](C(=O)c2ccco2)[C@@]2(C(=O)Nc3ccccc32)[C@H]2c3ccccc3C=CN12 | - | - | - | - | 14µM | -
CS(=O)(=O)Nc1ccc(-c2csc(NC3CC3)n2)cc1 | - | - | - | - | 10µM | -
Cc1ccc2cc(CCl)c(Cl)nc2c1 | 0 | 0 | 0 | 0 | 0 | 0
Cc1ccc2nc(SCC(=O)Nc3ccccc3N3CCOCC3)c(C#N)cc2c1 | 0 | 0 | 0 | ? | 0 | 0
